Results reported in PubChem BioAssay.
Activity calls are given as the source filed them. Unless noted, how the calls were made is not given here.

Tests used:
[1] = A549 cell viability effects, profiling panel, calcein-AM fluorescence, 48 h, basal (AID 1162); conditions: higher = more signal; further: test concentration not given here
[2] = adipocyte viability effects, profiling panel, cell-based, 3T3-L1 adipocytes, calcein-AM fluorescence, 48 h, basal (AID 1163); conditions: 3T3-L1 adipocytes viability, higher = more signal; further: test concentration not given here
[3] = HepG2 cell viability effects, profiling panel, calcein-AM fluorescence, 48 h, basal (AID 1164); conditions: higher = more signal; further: test concentration not given here
[4] = MM1S cell viability effects, profiling panel, calcein-AM fluorescence, 48 h, basal (AID 1165); conditions: higher = more signal;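 further: viability of MM1S multiple myeloma cells under basal unstimulated conditions; test concentration not given here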
[5] = basal RPMI8226 viability, no added stimulus, profiling panel, cell-based, calcein-AM fluorescence, 48 h, PK04 Diversity Set (AID 1166); conditions: RPMI8226 myeloma viability, higher = more signal;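 further: cells grown under basal conditions without added stimulus; test concentration not given here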
[6] = basal HepG2 mitochondrial membrane potential changes, profiling panel, cell-based, JC-1 fluorescence, 24 h, 100 nL compound (AID 1167); conditions: higher = more signal; further: test concentration not given here
[7] = basal 3T3-L1 adipocyte mitochondrial potential changes, profiling panel, cell-based, JC-1 fluorescence, 3T3-L1 adipocytes, 24 h, 100 nL compound (AID 1168); conditions: JC-1 mitochondrial fluorescence, higher = more signal, called active from +8 up or from −8 down; further: test concentration not given here
[8] = basal RPMI8226 mitochondrial membrane potential changes, profiling panel, cell-based, JC-1 fluorescence, 24 h, 100 nL compound (AID 1169); conditions: RPMI8226 myeloma, JC-1 mitochondrial potential fluorescence, higher = more signal; further: test concentration not given here
[9] = basal MM1S mitochondrial membrane potential changes, profiling panel, cell-based, JC-1 fluorescence, 24 h, 100 nL compound (AID 1170); conditions: higher = more signal; further: test concentration not given here
[10] = A549 lung cancer cell viability effects, profiling panel, resazurin fluorescence, 24 h, PK04 Diversity Set (AID 1171); conditions: higher = more signal, called active from +8 up or from −8 down; further: test concentration not given here
[11] = HepG2 liver cancer cell viability effects, profiling panel, resazurin fluorescence, 24 h, PK04 Diversity Set (AID 1172); conditions: higher = more signal; further: test concentration not given here
[12] = basal S. cerevisiae growth modulation, no modifier, primary screen, OD600, strain BY4716, 24 h, basal condition (AID 1173); conditions: OD600, 24 h, higher = more signal, called active from +8 up or from −8 down
[13] = MM1S myeloma cell viability, profiling panel, resazurin fluorescence, basal, 24 h, PK04 Diversity Set (AID 1174); conditions: higher = more signal, called active from +8 up or from −8 down;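 further: MM1S multiple myeloma cell line; test concentration not given here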
[14] = biological target: Dihydroorotate dehydrogenase (quinone), mitochondrial (Plasmodium falciparum (isolate 3D7)) (UniProt Q08210); experiment: PfDHODH enzyme inhibitors, primary screen, biochemical, C-terminal His tag, absorbance 600 nm (AID 1175); conditions: DCIP absorbance 600 nm, higher = more signal, called active from +8 up or from −8 down;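 further: recombinant parasite enzyme with a five histidine tag at its C terminus; test concentration not given here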
Dihydroorotate dehydrogenase (quinone), mitochondrial (Plasmodium falciparum (isolate 3D7)), sequence (Q08210 whole entry, looked up): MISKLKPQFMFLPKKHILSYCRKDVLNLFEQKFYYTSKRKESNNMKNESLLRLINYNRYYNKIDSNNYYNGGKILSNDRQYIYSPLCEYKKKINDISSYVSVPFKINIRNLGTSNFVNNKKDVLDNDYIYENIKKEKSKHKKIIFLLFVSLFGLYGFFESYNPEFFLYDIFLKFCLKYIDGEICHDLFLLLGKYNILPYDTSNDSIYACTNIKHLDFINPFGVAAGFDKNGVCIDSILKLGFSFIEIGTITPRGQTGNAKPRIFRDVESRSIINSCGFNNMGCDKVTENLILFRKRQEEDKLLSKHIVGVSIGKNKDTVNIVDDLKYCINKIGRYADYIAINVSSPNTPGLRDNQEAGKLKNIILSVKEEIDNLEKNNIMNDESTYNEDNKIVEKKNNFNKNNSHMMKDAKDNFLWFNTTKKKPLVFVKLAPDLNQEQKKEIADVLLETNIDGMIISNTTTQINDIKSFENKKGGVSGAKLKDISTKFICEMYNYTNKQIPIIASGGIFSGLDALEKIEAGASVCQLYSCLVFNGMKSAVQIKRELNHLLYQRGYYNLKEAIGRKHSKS

[15] = P. aeruginosa biofilm formation inhibitors, primary screen, strain PAO1, LB-PBS medium, absorbance 600 nm (AID 1176); further: test concentration not given here; conditions: P. aeruginosa PAO1 growth/biofilm, A600, 12 h; higher = more signal
[16] = S. cerevisiae RM11-1a growth modifiers, primary screen, strain RM11-1a, OD600, basal, 24 h (AID 1177); conditions: OD600, 24 h, higher = more signal, called active from +8 up or from −8 down;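 further: cultures grown under basal conditions with no added stressor; test concentration not given here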
[17] = E. coli acrAB mutant growth effects, primary screen, E. coli filamentation inducers, strain DRC39, OD650, 24 h (AID 1178); conditions: higher = more signal, called active from +8 up or from −8 down;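 further: growth measured as culture turbidity by optical density at 650 nm; test concentration not given here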
[18] = E. coli acrAB mutant growth effects, primary screen, E. coli filamentation inducers, strain DRC39, OD650, 48 h (AID 1179);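 further: screen aims at cell division blockers that make cells filament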; conditions: E. coli DRC39 delta-acrAB growth, higher = more signal, called active from +8 up or from −8 down
[19] = RPMI8226 myeloma cell viability, profiling panel, resazurin fluorescence, basal, 24 h, PK04 Diversity Set (AID 1180); conditions: higher = more signal;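 further: RPMI8826 multiple myeloma cell line at 5000 cells per well; test concentration not given here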
[20] = biological target: E3 ubiquitin-protein ligase XIAP (Homo sapiens) (UniProt P98170); experiment: XIAP binders, primary screen, biophysical, small-molecule microarray, fluorescence 635 nm (AID 1181); conditions: small-molecule microarray binding, higher = more signal;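 further: score merges 667 nm emission and signal to noise over triplicate slides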
E3 ubiquitin-protein ligase XIAP (Homo sapiens), sequence (P98170 whole entry, looked up): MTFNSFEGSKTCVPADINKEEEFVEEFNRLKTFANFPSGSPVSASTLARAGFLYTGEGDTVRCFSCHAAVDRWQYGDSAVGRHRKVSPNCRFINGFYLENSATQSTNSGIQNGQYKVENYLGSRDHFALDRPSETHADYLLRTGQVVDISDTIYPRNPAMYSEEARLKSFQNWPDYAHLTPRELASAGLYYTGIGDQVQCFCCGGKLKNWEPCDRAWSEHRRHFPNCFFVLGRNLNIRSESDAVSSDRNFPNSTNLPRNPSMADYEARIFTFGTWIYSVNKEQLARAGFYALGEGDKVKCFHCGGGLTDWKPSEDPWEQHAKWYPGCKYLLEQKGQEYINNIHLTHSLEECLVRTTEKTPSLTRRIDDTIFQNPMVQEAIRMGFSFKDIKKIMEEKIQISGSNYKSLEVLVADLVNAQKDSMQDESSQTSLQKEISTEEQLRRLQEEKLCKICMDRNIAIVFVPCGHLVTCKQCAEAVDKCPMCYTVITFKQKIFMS

SMILES | z-score [1] | z-score [2] | z-score [3] | z-score [4] | z-score [5] | z-score [6] | z-score [7] | z-score [8] | z-score [9] | z-score [10] | z-score [11] | z-score [12] | z-score [13] | composite z-score [14] | z-score [15] | z-score [16] | z-score [17] | z-score [18] | z-score [19] | composite z-score [20]
O=C1O[C@@H](c2ccccc2)[C@@H](c2ccccc2)N2[C@@H](c3ccc(O)cc3)[C@]3(C(=O)Nc4ccc(C#CC5(O)CCCCCC5)cc43)[C@@H](C(=O)NC[C@H](O)c3ccccc3)[C@H]12 | -0.0476 | 0.264 | -0.181 | -2.14 | -1.31 | -2.14 | -1.16 (inactive) | -0.66 | -0.279 | 0.119 (inactive) | 0.677 | -0.263 (inactive) | -0.418 (inactive) | 0.409 (inactive) | 0.348 (inactive) | 0.417 (inactive) | -0.839 (inactive) | -0.938 (inactive) | -0.809 | -0.312
COCCOC(=O)N1C(=O)[C@@]2(c3cc(C#CCC(C(=O)OC)C(=O)OC)ccc31)[C@H](C(=O)N1CCc3cc(OC)c(OC)cc3C1)[C@H]1C(=O)O[C@H](c3ccccc3)[C@H](c3ccccc3)N1[C@@H]2c1ccc(OCCO)cc1 | 0.206 | 0.105 | 1.42 | -0.219 | 0.0896 | -0.781 | 0.512 (inactive) | -0.637 | -1.28 | -0.225 (inactive) | -0.679 | 1.63 (inactive) | -0.348 (inactive) | -1.34 (inactive) | 2.39 (inactive) | 2.8 (inactive) | -0.132 (inactive) | 0.325 (inactive) | 0.847 | -0.332
O=C1O[C@H](c2ccccc2)[C@H](c2ccccc2)N2[C@H]1[C@@H](C(=O)O)[C@]1(C(=O)Nc3ccc(C#CC4=CCCCC4)cc31)[C@H]2c1ccc(O)cc1 | 0.576 | -0.029 | 0.85 | -3.14 | -2.25 | -3.42 | 0.0262 (inactive) | -1.03 | -0.657 | 0.391 (inactive) | -0.176 | -1.73 (inactive) | 0.248 (inactive) | -4.56 (inactive) | 1.42 (inactive) | 0.168 (inactive) | -0.448 (inactive) | -0.174 (inactive) | -0.0705 | 0.0938
C[C@@H]1ON(c2ccc(C(=O)OC(C)(C)C)cc2)[C@H](c2ccc(O)cc2)[C@H]1C(=O)N1C(=O)OC[C@H]1Cc1ccccc1 | -1.68 | 0.82 | -4.85 | -3.31 | -4.04 | -3.38 | -0.493 (inactive) | -0.877 | -2.81 | -1.31 (inactive) | -1.61 | 0.479 (inactive) | -1.04 (inactive) | 0.771 (inactive) | 0.212 (inactive) | 0.351 (inactive) | -0.682 (inactive) | -0.118 (inactive) | -0.687 | -0.13
C=C(CCCC)/C(=C/C[C@@H](OC(=O)c1ccncc1)c1ccccc1OCCO)c1cnc2ccccc2c1 | 0.453 | 1.21 | -0.158 | -3.2 | -2 | 1.41 | -2 (inactive) | -0.629 | 1.46 | -0.488 (inactive) | -0.846 | -2.19 (inactive) | -1.09 (inactive) | -3.38 (inactive) | 1.07 (inactive) | -0.592 (inactive) | -0.334 (inactive) | -0.514 (inactive) | 0.133 | -0.0599
COC(=O)[C@@]1(Cc2ccc(F)cc2)[C@H]2c3cc(C(=O)N(C)C)n(CCc4ccc(O)c(OC)c4)c3C[C@H]2CN1C(=O)c1ccccc1 | 0.558 | -0.306 | 0.364 | -0.254 | -0.364 | -0.27 | -0.763 (inactive) | -0.266 | 0.564 | -0.905 (inactive) | -0.275 | 0.358 (inactive) | -0.0883 (inactive) | 0.124 (inactive) | -0.263 (inactive) | 0.898 (inactive) | -0.952 (inactive) | -0.574 (inactive) | 0.28 | -0.196
CCOC(=O)[C@H]1[C@@H]2C(=O)N3CCC[C@H]3[C@H](O[Si](C(C)C)(C(C)C)C(C)C)[C@H]2C=C2CCN(S(=O)(=O)c3ccc(C)cc3)C[C@H]21 | 0.487 | 0.302 | -1.18 | -2.91 | -4.09 | 1.51 | -0.603 (inactive) | -1.06 | -0.814 | -0.742 (inactive) | -1.01 | 0.212 (inactive) | -1.84 (inactive) | -0.627 (inactive) | 0.318 (inactive) | -0.598 (inactive) | -0.146 (inactive) | -0.641 (inactive) | -3.37 | -0.148
O=C(NCCCCCNC(=O)/C(Cc1ccccc1)=N/O)OCc1ccccc1 | 1.54 | 0.989 | -0.756 | -0.781 | 0.476 | -0.348 | 0.627 (inactive) | 0.567 | -0.877 | 0.766 (inactive) | 0.619 | -3.54 (inactive) | 0.63 (inactive) | -0.713 (inactive) | 0.695 (inactive) | -1.21 (inactive) | 1.92 (inactive) | 1.42 (inactive) | 1.09 | -0.253
